Only some compounds are listed: those with a hit (about 21% of all), similar ones and a draw of the others.
AMA1-RON2 inh – qHTS for Inhibitors of AMA1-RON; Towards Development of Antimalarial Drug Lead: Primary Screen. Plasmodium falciparum AMA1 (3D7) - RON2 peptide interaction. AlphaScreen AMA1-biotinylated RON2 peptide binding. Potency, µM (titrated, usually from 58.2 µM), for the others: at the top dose activity change, negative = inhibition, actives largely listed as inhibitors. hit rate 0.2% among 360,000;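 also: potency is read from the fitted curve at half-maximal effect; 0% = vehicle wells and -100% = peptide control; nearly all actives have a fitted effect of over 45% in size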
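AMA1 (3D7) with his tag at 25 nM final met compounds first, then biotinylated RON2 peptide at 25 nM; detection used donor plus acceptor beads, 10 µg/mL apiece, read by AlphaScreen after 30 min at room temperature.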
Pf growth 96h – Primary qHTS for delayed death inhibitors of the malarial parasite plastid, 96 hour incubation. P. falciparum luciferase reporter growth, 96 h. Potency, µM (series often up to 28.7 µM), inactives show top-dose activity change, negative = inhibition, hits mostly inhibitors. hit rate 6.9% among 320,000. AID 504834, 2011; also: potency is read from the fitted curve at half-maximal effect; % is scaled to controls: 0 for no effect and ±100 for the full control effect
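Erythrocytes infected with luciferase-expressing P. falciparum were dispensed at 2% hematocrit and 0.05% parasitemia (final), then incubated with compounds 96 hours at 37 C in 5% CO2. Luminescence after detection reagent addition reported growth.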
CHX counter – Cycloheximide Counterscreen for Small Molecule Inhibitors of Shiga Toxin; cell reporter, cycloheximide protein synthesis inhibition counterscreen; max response, %; hit rate 12% among 300,000; in the data active = max response mostly above about 13%, no sharp cut-off; inactive = mostly below about 14%; also: read at 38.3 µM for the half of the compounds with a filed dose; 0% is about no effect
Pf growth 48h – Primary qHTS for delayed death inhibitors of the malarial parasite plastid, 48 hour incubation | P. falciparum luciferase growth in erythrocytes, 48 h | Potency, µM (highest dose often 28.7 µM), for the others: at the highest dose activity change, negative = inhibition, usual class: inhibitors | hit rate 5.9% among 310,000; also: potency is read from the fitted curve at half-maximal effect; % is scaled to controls: 0 for no effect and ±100 for the full control effect
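Cell-based growth assay: transgenic P. falciparum expressing firefly luciferase, cultured in red cells within RPMI 1640 containing 0.5% w/v Albumax, 24 mM bicarbonate and gentamycin. A drop in luciferase activity indicates inhibition.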
Shiga inhibitor – A qHTS for Small Molecule Inhibitors of Shiga Toxin; Vero cells, Shiga toxin protein synthesis inhibition reporter; inhibition, % at 38.7 µM; hit rate 9.2% among 290,000; AID 2315, 2010; in the data active = inhibition mostly above about 28%, no sharp cut-off; inactive = mostly below about 43%; also: 0% is about no effect
HCV inh – qHTS Assay for Inhibitors of Hepatitis C Virus (HCV). Huh7.5.1 HCVcc-Cre infection, luciferase reporter, 44 h. Potency, µM (top dose mostly 41.8 µM), without a hit: at the top dose activity change, negative = inhibition, hits mostly inhibitors. hit rate 3.4% among 340,000. AID 651820, 2012; also: potency is read from the fitted curve at half-maximal effect; % is scaled to controls: 0 for no effect and ±100 for the full control effect
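Compounds are dispensed onto cells plated 4 h earlier at 1,000 per well, with HCVcc-Cre virus (about 0.5 moi) added next. Following 44 h of culture, luminescent signal is measured for 15 sec after 15 min with substrate at room temperature.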
* hit, by the source's call; ? = inconclusive; / = no result shown; [ ] = dose if it differs, or a comment. Unless noted, calls follow the shape of the dose curve; as a rule, active = well fitted curve in the direction sought with a large enough effect; inconclusive = small, poorly fitted or top-dose-only effect, or another doubt; inactive = no such curve, though single readings can be large; an effect the other way counts as inactive or inconclusive.

SMILES	AMA1-RON2 inh	Pf growth 96h	CHX counter	Pf growth 48h	Shiga inhibitor	HCV inh
CCOC(=O)[C@@H](C)NS(=O)(=O)N(Cc1ccccc1)[C@H](C(=O)OC)C(C)C	-3%	18%	/	-23%	/	5%
COc1ccc(-n2c(C)cc(C(=O)COC(=O)c3cc(NC(=O)c4cccs4)c(OC)c(OC)c3)c2C)cc1	-2%	?	-1	1.9µM*	17	2%
CC(C)Oc1ccc(/C(O)=C2/C(=O)C(=O)N(CCN3CCNCC3)C2c2cccc([N+](=O)[O-])c2)cc1 (centres undefined)	-5%	131%	-2	9%	7	2%
Cc1ccc(C2CC(=O)C=C(Nc3ccc(Cl)cc3)C2)cc1 (centres undefined)	-2%	32%	-2	15µM*	-15	3%
CC(C)(C)c1ccccc1NC(=O)CN1C(=O)NC(Cc2ccccc2)C1=O (centres undefined)	-2%	?	/	1%	/	7%
Cc1ccccc1Nc1nc(N)nc(COC(=O)C2CCCCC2)n1	-3%[11.6 µM]	20%	71*	40%	70*	?
Brc1ccc(-c2nc(-c3ccccn3)no2)o1	10%	?	14*	188%	-6	-1%
COc1ccccc1C(=O)Nc1ccc(-c2nnn(CC(=O)N3CCN(C(=O)c4ccco4)CC3)n2)cc1	11%	-32%[1.15 µM]	28*	35%[1.15 µM]	29	?
COc1cccc(/C=C2\SC(=O)N(CC(=O)NC3C=CS(=O)(=O)C3)C2=O)c1 (centres undefined)	-3%	12µM*	11	?	8	2%
CN(C)C(=O)c1cc(C(=O)c2ccc(Cl)cc2Cl)c[nH]1	-19%	84%	51*	/	99*	?
CC1=NN(c2ccccc2)C(=O)C1C(=O)C(=O)Nc1ccc(F)cc1 (centres undefined)	-6%	199%	30*	365%	79*	-22%
COc1ccc(CN2C(=O)C(CC(=O)NCC3CCCCC3)CC(C(=O)N(C(C)C)C(C)C)=C2C)cc1 (centres undefined)	-1%	/	/	/	/	/
COc1ccc(-c2nc(CN3CCN(c4cc(C)nc(C)c4)CC3)c(C)o2)c2ccccc12	-13%	?	-1	38%	-2	?
CC(/C=N/NC(=O)CSc1nc2ccccc2n1C)=C\c1ccco1	34%	-18%	-2	1%	6	?
N#Cc1nc(COc2ccccc2)oc1N1CCN(Cc2ccccc2)CC1	-22%	18%	-1	-15%	-6	-14%
CC(=O)c1c(C)[nH]c(C(=O)Nc2cccc(S(=O)(=O)N(C)C)c2)c1C	-1%	38%	31*	37%	50	?
C/C(=N\OC(=O)c1ccc(Br)cc1)c1ccccn1	73%	9%	4	-7%	13	15%
CC1=CC(=C(C#N)C#N)c2ccccc2N1C	0%	13%	-5	12µM*	-7	-26%
Cc1cc2cc(CN(Cc3cccs3)C(=S)NCc3ccco3)c(=O)[nH]c2cc1C	-10%	?	1	-28%	-8	11µM*
Cc1ccc2c(=O)n3c(nc2c1)C(CC(C)C)NC(=O)c1ccc(Cl)cc1-3 (centres undefined)	/	/	/	/	/	-9%
Cc1cc(C)cc(OCC(=O)OCCN2C(=O)c3ccccc3C2=O)c1	17%	-9%	-6	/	2	8%
Cc1cc(Nc2ccccc2)n2nc(C)c(-c3ccccc3)c2n1	115%	-30%	-1	?	-4	?
COc1ccc(C(=O)Oc2ccc(/C=N/O)cc2)cc1	-10%	?	74*	49%	83*	12%
N#Cc1nc(-c2ccc(Cl)cc2)oc1NCC1CCCO1 (centres undefined)	-4%	37%	21*	12%	108*	-1%
C/C(=N/NC(=O)c1ccc(Br)o1)c1ccncc1	11%	13%	74*	51%	60*	32%
SMILES	AMA1-RON2 inh	Pf growth 96h	CHX counter	Pf growth 48h	Shiga inhibitor	HCV inh
Cc1ccc2[nH]c(=O)c(CN(Cc3nnnn3Cc3ccccc3)C3CCCC3)cc2c1	-2%	-20%	-1	13µM*	-2	?
Cc1cc(/C=N/N2CCN(C)CC2)c(C)n1-c1ccc(Cl)cc1	-21%	?	2	12µM*	9	?
CCNC(=O)c1ccccc1-c1nc(-c2ccccc2)no1	4%	19%	14	31%	38	-2%
COC(=O)CNC(=O)C1(C)C=CCN1C(=O)c1ccccc1 (centres undefined)	6%	-13%	40*	19%	94*	-8%[8.37 µM]
O=C(CSc1nnc2ccc3ccccc3n12)N1CCOCC1	-4%	66%	63*	81%	32*	2%
COCCCn1c(C)cc(C(=O)COC(=O)C23CC4CC(CC(O)(C4)C2)C3)c1C	-23%	83%	/	93%	/	?
O=C(O)Cc1cn(Cc2ccc(F)cc2)c2ccccc12	0%	7%	8	406%	-7	12%
Cc1ccc(/C=C/C(=O)c2ccccc2O)cc1	?	24%	40*	52%	88*	14%
Cc1cccc2c1cnn2C(=O)Nc1ccc(Br)cc1F	-1%	-4%	7	92%	22	14%
Cc1ccccc1NC(=O)CSc1nccn1Cc1ccco1	12%	/	/	/	/	/
COc1ccc(-c2nc(C#N)c(NCc3ccc(C)cc3)o2)cc1OC	-7%	6%	14	-29%	51	?
CCCCn1nnnc1C1(C)CCC(=O)N1CCCN1CCOCC1 (centres undefined)	0%	/	/	/	/	/
COc1cccc(/C=N/NC(=O)CCn2nnc3ccccc32)c1	72%	17%	13	27%	8	?
O=C(CSc1nnc2c(Cl)cc(Cl)cn12)N1CCN(c2ccc(F)cc2)CC1	10%	?	-2	-14%	7	7%
COc1ccc(-n2c(COc3ccc4ccccc4c3)nnc2SCC(=O)NCc2ccco2)cc1	-28%	/	31	10µM*	58	?
CCN(C(=S)Nc1cccc(C)c1)c1ccccc1	19%	34%	-1	-11%	-20	12%

Assay outcomes: PubChem BioAssay, National Center for Advancing Translational Sciences (NCATS)
